# Assay outcomes deposited in PubChem BioAssay by National Center for Advancing Translational Sciences (NCATS).
# IMPase Li inh = cell-permeable IMPase inhibitors with lithium potentiation; Potency, µM (titrated, usually from 59.4 µM), inactives show at the highest dose activity, negative = IMPase inhibition, usual class: inhibitors; 0.35% of 210,000 active; CHO-M1 cells, IP1 TR-FRET (IP-One), carbachol + lithium;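 note: IP1 builds up when IMPase is blocked and the TR-FRET signal falls; potency is the fitted concentration of half-maximal effect; plate controls were basal vehicle for no effect and high inhibitor control for full effect; nearly all actives have a fitted effect of over 50% in size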
#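 Steps: plate 2000 CHO-M1 cells per well and culture 16–30 h; add compound and lithium; incubate 30 min, 37C; add d2-IP1 tracer and Eu cryptate anti-IP1 antibody in lysis buffer; read after 10 min at room temperature.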
# IMPase cell inh = cell-permeable inhibitors of inositol monophosphatase (IMPase) | 120,000 tested, under 10 active | CHO-M1 cells, IP1 accumulation, HTRF TR-FRET ratio | AID 901 | inhibition (IP1 accumulation), % at 46.1 µM; active = well fitted curve in the direction sought with a large enough effect in the signal ratio, not every such curve was filed as active; inconclusive = small, poorly fitted or top-dose-only effect, or a change in a side signal; inactive = no such curve, though single readings can be large or run the other way; the % refers to the signal ratio;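 note: cells stimulated with carbachol in lithium chloride buffer; plate controls were DMSO basal wells for no effect and reference inhibitor wells for full effect; higher means more IMPase inhibition seen as more IP1 and lower FRET ratio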
# Target sequence (P97697 whole entry, looked up): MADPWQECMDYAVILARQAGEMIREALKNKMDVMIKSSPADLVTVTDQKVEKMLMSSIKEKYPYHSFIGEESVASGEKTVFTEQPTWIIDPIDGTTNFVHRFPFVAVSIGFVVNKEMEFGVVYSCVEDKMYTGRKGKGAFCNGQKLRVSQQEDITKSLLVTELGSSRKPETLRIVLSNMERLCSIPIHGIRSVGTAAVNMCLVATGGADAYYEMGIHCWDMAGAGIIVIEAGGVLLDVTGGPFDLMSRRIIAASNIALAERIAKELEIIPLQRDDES
#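 CHO-M1 cells (CHO stably expressing M1 receptor), compound up to 46 uM final, stimulated with carbachol (50 uM as added) in buffer with 50mM LiCl, pH 7.4, 30 min at 37C. Cytosolic IP1 read by TR-FRET; AC50 from Hill fits.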
# ALDH1A1 inh = ALDH1A1 (human) enzyme inhibition; Purified ALDH1A1, NADH fluorescence, propionaldehyde substrate; 7.3% of 220,000 active; AID 1030; Potency, µM (highest dose often 75.3 µM), for inactives: top-dose activity, negative = inhibition, usual class: inhibitors; P00352; active = well fitted inhibition curve with a large enough effect, not every such curve was filed as active; inconclusive = small, poorly fitted or top-dose-only effect, or another doubt; inactive = no such curve, though single readings can be large or run the other way;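 note: potency is the fitted concentration of half-maximal effect; plate controls were no enzyme wells and a reference inhibitor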
# Target sequence (P00352 whole entry, looked up): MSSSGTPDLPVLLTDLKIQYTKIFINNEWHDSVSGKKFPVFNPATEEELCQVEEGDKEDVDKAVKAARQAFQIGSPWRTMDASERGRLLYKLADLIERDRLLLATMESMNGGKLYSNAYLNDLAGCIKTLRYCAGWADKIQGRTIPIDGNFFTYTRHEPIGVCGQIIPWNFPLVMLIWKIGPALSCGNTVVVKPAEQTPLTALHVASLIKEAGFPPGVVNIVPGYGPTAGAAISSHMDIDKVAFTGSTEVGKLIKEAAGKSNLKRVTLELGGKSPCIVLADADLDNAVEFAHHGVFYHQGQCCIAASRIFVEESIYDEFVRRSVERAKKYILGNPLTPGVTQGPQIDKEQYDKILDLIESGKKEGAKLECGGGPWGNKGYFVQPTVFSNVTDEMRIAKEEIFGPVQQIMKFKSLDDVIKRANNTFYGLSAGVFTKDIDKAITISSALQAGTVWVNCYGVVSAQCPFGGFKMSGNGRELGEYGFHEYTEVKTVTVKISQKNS
# NPSR antagonist = neuropeptide S receptor (human) antagonism, cAMP | Q6W5P4 | CHO-NPSR cells, cAMP TR-FRET, antagonist mode | Potency, µM (top dose mostly 38.3 µM), inactives show at the highest dose activity change, negative = inhibition, most hits filed as inhibitors | 1% of 220,000 active | AID 1461; note: potency is the fitted concentration of half-maximal effect; nearly all actives have a fitted effect of over 50% in size
# PNC inhibitor = inhibitors of perinucleolar compartment assembly. PC3M PTB-GFP, PNC prevalence imaging, 16 h; hits give low values. activity change (PNC), negative = inhibition, % at 10 µM. 3.1% of 140,000 active;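 active = readout at or below -70, meaning at least 70% loss of cells showing the perinucleolar compartment, a nuclear body marking cancer cells; inconclusive = readout between -30 and a set limit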;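 note: plate controls were DMSO wells for no effect and camptothecin positive control wells for full effect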
#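 Compounds are pinned in duplicate onto adhered PC3M cells stably expressing GFP-tagged PTB and incubated 16 h at 37 C. Cells are then fixed, nuclei stained with Hoechst, and PNC-positive cells counted.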
# HPGD block = blocks human HPGD enzyme activity; P15428; purified HPGD, NADH fluorescence kinetic, PGE2 substrate; Potency, µM, inactives show at the top dose activity change, negative = inhibition, hits mostly inhibitors; 4.3% of 150,000 active; AID 894; active = well fitted inhibition curve with a large enough effect, not every such curve was filed as active; inconclusive = small, poorly fitted or top-dose-only effect, or another doubt; inactive = no such curve, though single readings can be large or run the other way; note: potency is the fitted concentration of half-maximal effect
#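 20 nM HPGD preincubated 15 min at room temperature with compound in 50 mM Tris-HCl pH 8, 0.01% Tween 20. Started with 1 mM NAD+ and 30 uM prostaglandin E2; NADH fluorescence (360/450 nm) read 5 times over 30-s intervals, last minus first.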
# * hit, by the source's call; ? = inconclusive; · = no result given; [ ] = another dose, or the depositor's remark. Sampled rows, rich in hits. Any-hit rate of the full collection: about 11%. Unless noted, calls come from the whole dose curve; as a rule, active = well fitted curve in the direction sought with a large enough effect; inconclusive = small, poorly fitted or top-dose-only effect, or another doubt; inactive = no such curve, though single readings can be large; an effect the other way counts as inactive or inconclusive. Unless noted, % is set by controls: 0 for no effect and ±100 for the full control effect.
SMILES,IMPase Li inh,IMPase cell inh,ALDH1A1 inh,NPSR antagonist,PNC inhibitor,HPGD block
C=CCNC(=O)CSc1nnc(-c2ccccn2)n1Cc1ccccc1,5.7%,·,35.5µM*,2.0%,·,·
COc1ccc(S(=O)(=O)NCCc2c(C)nn(C)c2Oc2ccccc2)cc1,9.6%,3.6,0.631µM*,-13.7%[46.1 µM],-27.5,4.2%
COCCNC(=O)C(=O)NCC1OCCCN1S(=O)(=O)c1cccs1 (configuration not stated),-5.1%,·,17.8µM*,19.5%,3.3,-8.9%
CCOc1ccc(S(=O)(=O)N2CCN(c3ccc(OC)cc3)CC2)c2cccnc12,18.5%[38.3 µM],6.0,-8.2%,-10.5%[46.1 µM],3.6,-2.5%
CN(C(=O)/C=C/c1ccc2c(c1)OCO2)c1ccccc1,3.8%,·,-8.9%,16.4%,·,·
O=C(CNC(c1ccccc1)c1ccccc1)Nc1cc([N+](=O)[O-])ccc1Cl,21.6%,·,7.08µM*,-38.4%,-12.0,-28.9%
O=c1c2c(-c3cccs3)csc2ncn1/N=C/c1ccc(OC(F)F)cc1,6.5%[38.3 µM],3.1,-9.6%,-17.6%[46.1 µM],113.4,-15.2%
Cc1ccc(-n2nnc3c(=O)oc4ccccc4c32)cc1,9.3%[38.3 µM],4.0,7.2%,?,-28.1,-18.7%
CC(C)CC(=O)Nc1ccc(Oc2ccc(NC(=O)CC(C)C)cc2)cc1,-0.3%,-0.6,15.6%,6.0%[46.1 µM],?,-1.7%
Cc1ccc(-c2n[nH]c(=S)n2C)cc1,-14.7%[38.3 µM],-6.9,4.1%,-5.2%[46.1 µM],10.2,-16.5%
Cc1cnc(NC(=O)CN(C)S(=O)(=O)c2ccc(Cl)cc2)s1,-11.3%[38.3 µM],6.6,6.3%,14.3%[46.1 µM],15.9,-15.1%
O=C(C1=C[C@@H]2[C@H]3C(=O)N(c4ccc(Cl)cc4)C(=O)[C@H]3[C@@H](C(=O)c3ccc(Cl)cc3)N2C=C1)c1ccccc1,-15.3%,·,14.1µM*,1.7%,17.6,31.6µM*
O=C(Cc1cccs1)Nc1nnc(SCC(=O)N2CCCCC2)s1,1.3%[38.3 µM],0.9,16.4%,-11.2%[46.1 µM],?,-19.9%
COC(=O)[C@@]1(Cc2ccc(F)cc2)[C@H]2c3cc(C(=O)N4CCCC4)n(CCc4ccc(O)c(O)c4)c3C[C@H]2CN1C(=O)c1ccccc1,7.5%,·,1.5%,-28.9%,48.1,-24.4%
Cc1ccc2cc(CCNC(=O)c3ccco3)c(=O)[nH]c2c1C,9.0%,2.5,?,14.5%,?,?
Cc1ccc(C(=O)NCCSC(C)(C)C)cc1,-6.5%[38.3 µM],-0.2,5.8%,-2.0%[46.1 µM],15.5,-22.8%
CCOC(=O)c1c(-c2ccccc2Cl)csc1NC(=O)CSc1nc(C)cc(=O)[nH]1,2.4%,·,8.5%,-19.3%,41.4,14.1µM*
O=C(Cn1c(=S)[nH]c2ccccc2c1=O)NCCc1ccccc1,?,·,3.7%,-13.5%,·,·
Fc1ccc(NC(=S)Nc2cccnc2)cc1Cl,8.3%,·,28.2µM*,1.6%,·,·
CCOC(=O)c1cn(CC(=O)Nc2cccc(Cl)c2C)nn1,-5.9%[38.3 µM],-11.7,2.0%,0.7%[46.1 µM],0.6,-0.9%
CC(=O)c1ccc(NC(=O)N2CCN(c3cccc(Cl)c3)CC2)cc1,32.0%[38.3 µM],6.3,5.5%,-15.3%[46.1 µM],27.9,-9.5%
CN(C(=O)CSCC(=O)O)C1CCCCC1,-7.0%,-3.7,2µM*,8.5%,?,-10.4%
CC(=O)N1CCC2(CC1)CC(=O)c1cc(OCC(=O)NCc3ccco3)ccc1O2,3.8%[38.3 µM],-6.1,?,-21.2%[46.1 µM],3.4,?
CCN1C(=O)c2ccc(C(=O)NCc3ccccc3)cc2C1=O,18.3%[38.3 µM],5.8,4.47µM*,-13.4%[46.1 µM],-2.1,-18.5%
O=C(CN1C(=O)NC2(CCSC2)C1=O)N1CCN(c2ccc(F)cc2)CC1 (configuration not stated),-11.2%[38.3 µM],-1.7,20µM*,-3.5%[46.1 µM],-21.1,-3.2%
SMILES,IMPase Li inh,IMPase cell inh,ALDH1A1 inh,NPSR antagonist,PNC inhibitor,HPGD block
Cc1cccc(N(C)C(=O)CCS(=O)(=O)c2cccc3nonc23)c1,27.4%[38.3 µM],6.2,?,-4.3%[46.1 µM],25.6,-7.6%
CCn1c(SCC(=O)N2CCN(c3ccc(F)cc3)CC2)nc2ccccc2c1=O,22.3%[38.3 µM],-4.4,25.1µM*,-18.4%[46.1 µM],-15.1,-17.7%
CCOC(=O)c1c(NC(=O)CN2CCCCC2)sc(CN(C)C)c1-c1ccccc1,8.7%,·,-15.0%,-24.7%,·,·
On1onc2c3cc(-c4ccccc4)nc3ccc21,40.5%[38.3 µM],?,17.8µM*,12.6µM*,-9.1,-12.8%
O=C(OCC(=O)N(C1CCCCC1)C1CCCCC1)c1cnccn1,6.2%[38.3 µM],-4.1,-9.5%,-5.3%[46.1 µM],-1.0,-6.7%
O=C(Nc1ccc2c(c1)OCCO2)c1ccc(Cl)c(S(=O)(=O)N2CCOCC2)c1,11.4%[38.3 µM],2.0,5.01µM*,-30.4%[46.1 µM],22.4,-9.1%
CC(C)(C)S(=O)(=O)/C(C#N)=C/c1sccc1C1OCCO1,·,·,7.94µM*,-13.7%,·,·
O=C1CC(N2CCN(c3ccccc3Cl)CC2)C(=O)N1c1cccc(F)c1 (configuration not stated),21.6%[38.3 µM],-1.3,11.2µM*,-12.8%[46.1 µM],2.9,-11.2%
COc1cc(S(=O)(=O)NCCOC23CC4CC(CC(C4)C2)C3)c(OC)cc1Cl,-1.5%,·,?,-56.2%,51.8,-19.1%
Cc1ccc(C(=O)C2=C(O)C(=O)N(CCCn3ccnc3)C2c2ccc(OC(C)C)cc2)o1 (configuration not stated),14.1µM*,?,?,?,?,-8.5%
CC(C)(C)C(=O)OCC1OC(n2cnc(C(N)=O)n2)C(O)C1O (configuration not stated),-8.6%,-4.5,10.4%,-2.8%[46.1 µM],-13.0,-1.9%
O=C(N/N=C/c1ccc2c(c1)OCO2)C1COc2ccccc2O1 (configuration not stated),-14.0%[38.3 µM],9.8,?,-17.0%[46.1 µM],?,-18.0%
Cc1ccc(-c2cc(C(F)(F)F)c(C#N)c(SCC(=O)O)n2)cc1,0.2%,-1.9,-0.1%,46.6%,·,·
Cc1cc(C)cc(NC(=S)/C(=C(\[O-])c2ccc(Cl)s2)[n+]2cccc(C)c2)c1,13.7%,·,25.1µM*,-33.7%,·,·
COc1c(-c2coc3cc4c(cc3c2=O)CC(O)C(C)(C)O4)ccc2c1C=CC(C)(C)O2 (configuration not stated),17.1%,·,?,·,·,15.8µM*
CN(C)c1ccc(CN(C(=O)COc2ccccc2)C2CCS(=O)(=O)C2)cc1 (configuration not stated),33.1%[38.3 µM],0.3,3.98µM*,-16.4%[46.1 µM],24.5,-22.0%
O=C(NCc1cccnc1)/C(=C/c1ccc(-c2ccc(Cl)cc2)o1)S(=O)(=O)c1ccccc1,17.0%[38.3 µM],16.0,?,10µM*,30.7,?
Cc1ccccc1-n1nnnc1SCc1cc(=O)n2ccsc2n1,4.9%,·,0.631µM*,14.3%,·,·
COc1ccc(OCCC(=O)OCC(=O)NCCC2=CCCCC2)cc1,-11.5%,·,12.6µM*,3.6%,·,·
COc1ccc(OCc2nnc(SCC(=O)N(C)Cc3ccccc3)n2N)cc1,5.4%,·,8.91µM*,5.0%,·,·
CCOC(=O)N1CCC(N2Cc3cccc(C(=O)NCc4ccc(OC)cc4)c3C2=O)CC1,13.6%,·,20µM*,-16.3%,-13.1,-7.8%
O=C(COc1ccc2ccccc2c1)NCC(=O)N/N=C/c1ccco1,1.0%[38.3 µM],6.5,-1.8%,-8.6%[46.1 µM],-20.3,-19.9%
COc1cccc(NC(=S)NNC(=O)c2ccccc2OC(F)F)c1,-3.4%[38.3 µM],6.8,25.1µM*,-16.3%[46.1 µM],20.0,?
COC(=O)/C=C/S(=O)(=O)c1ccc(NC(C)=O)cc1,16.5%[38.3 µM],5.0,0.316µM*,?,-7.2,-4.7%
CCOC(=O)C(=O)/C(=C\N(C)C)c1onc(-c2c(F)cccc2Cl)c1C(=O)OC,42.3%[38.3 µM],6.5[1.84 µM],-11.1%,-14.7%[46.1 µM],29.6,10µM*
